KKLEB tox – counter-screen for CF NF-kB inhibitors: cytotoxicity; KKLEB CF airway cells viability, ATPlite luminescence, overnight; active compounds read low; cells stimulated with P. aeruginosa culture filtrate; actives 0.36% (n = 360,000); activity change (cytotoxicity), % at 5 µM; AID 602141;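 active means corrected activity change at or below -50% at 5 µM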
Peg3 prom inh-1 – reduces Peg3 promoter-driven luciferase expression in HeLa; HeLa PEG-Prom luciferase reporter, luminescence, overnight; inhibition, % at 20 µM; actives 1.7% (n = 360,000);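 active means inhibition of at least 50% at 20 µM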
Shn3 inh set2 – inhibitors of Schnurri-3 3'UTR reporter in osteoblasts; inhibition, % at 12.5 µM; Clone20 osteoblast Shn3 3'UTR firefly luciferase, 24 h; actives 0.52% (n = 360,000);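 active means mean inhibition of at least 75% with every replicate also reaching 75%; inconclusive means mean inhibition at least 75% but some replicate below; inactive means mean inhibition below 75%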;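 further: 0% = median of neutral control wells and 100% = pilot-screen positive control compound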
CF NFkB block – inhibitors of cystic fibrosis induced NF-kB. KKLEB NF-kB-GFP reporter, PAF-induced, GFP fluorescence overnight. inhibition, % at 5 µM. actives 0.86% (n = 360,000). AID 588850;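 active means at least 50% inhibition at 5 µM, scaled per plate between neutral and stimulator controls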;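 further: PAF is a Pseudomonas aeruginosa culture filtrate used as stimulus; plate controls were PAF-stimulated DMSO wells for no effect and unstimulated DMSO wells for full effect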
MITF TRPM1 inh – MITF TRPM1 promoter inhibition in SK-MEL-5 cells | SK-MEL-5 TRPM1 promoter luciferase, 24 h | inhibition, % at 12.5 µM | actives 0.83% (n = 330,000) | AID 488899;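 active means mean inhibition across replicates of 60% or more, whatever share of single replicates reaches that level; inconclusive means some that reach 60%, reason not given; inactive means mean inhibition across replicates below 60%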
HIF-2a inh – HIF-2a inhibition; 786-0 RCC cells HIF-2a reporter, luciferase luminescence, overnight; inhibition, % at 18.8 µM; actives 0.72% (n = 360,000);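 active means inhibition of the luminescence signal of 40% or more relative to plate controls, in a single-dose primary screen at 18.75 µM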
Peg3 prom inh-2 – confirmation of Peg3 promoter inhibitors | shares compounds with Peg3 prom inh-1 | HeLa PEG-Prom luciferase reporter, luminescence, overnight | inhibition, % at 20 µM | actives 84% (n = 1,300) | AID 602417;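 active means at 20 µM dose, 40% or more inhibition averaged across four replicates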
An asterisk follows results filed as active. Most compounds without a hit are left out; they make up all but 2.8% or so of the library.

Screening CN(C)CC1CCC/C(=C\c2ccc(OC(=O)/C=C/c3ccccc3)cc2)C1=O (stereo not drawn) returned KKLEB tox -1, Peg3 prom inh-1 101*, Shn3 inh set2 14, CF NFkB block -5, MITF TRPM1 inh 69*, HIF-2a inh -11 and Peg3 prom inh-2 100*.
Screening COc1ccccc1CNC(=O)c1c(N)n(CCCN2CCOCC2)c2nc3ccccc3nc12 returned KKLEB tox -2, Peg3 prom inh-1 60*, Shn3 inh set2 -5, CF NFkB block -6, MITF TRPM1 inh -10, HIF-2a inh -51 and Peg3 prom inh-2 85*.
`O=C(Nc1ccc([N+](=O)[O-])cc1)C(=O)Nc1cccc(C(=O)O)c1` gave KKLEB tox 12, Peg3 prom inh-1 64*, Shn3 inh set2 86*, CF NFkB block -26, HIF-2a inh 80* and Peg3 prom inh-2 68*.
COc1ccc(-n2nnc3c(SCC(=O)N4CCCc5ccccc54)ncnc32)cc1 was read as KKLEB tox 15, Peg3 prom inh-1 -7, Shn3 inh set2 -23, CF NFkB block -1, MITF TRPM1 inh 11 and HIF-2a inh 17.
Screening Cc1nn(-c2ccccc2)c(N2CCCC2)c1/C=N/NC(=O)c1cc2ccccc2cc1O returned KKLEB tox -11, Peg3 prom inh-1 32, Shn3 inh set2 -10, CF NFkB block 17, MITF TRPM1 inh -1 and HIF-2a inh 10.
For COc1ccc(N=CC2=C(O)c3ccccc3C2=O)cc1 the results were KKLEB tox -51*, Peg3 prom inh-1 75*, Shn3 inh set2 40, CF NFkB block -10, MITF TRPM1 inh 30, HIF-2a inh 7 and Peg3 prom inh-2 -3.
`Cc1nn(CC(=O)NCc2ccc(OC(C)C)cc2)c(=O)c2cc(-c3ccccc3)nn12` gave KKLEB tox -3, Peg3 prom inh-1 51*, Shn3 inh set2 -16, CF NFkB block 8, MITF TRPM1 inh 5, HIF-2a inh 10 and Peg3 prom inh-2 15.
Screening COc1ccccc1-n1nnnc1SCC(=O)NCC1CCCO1 (stereo not drawn) returned KKLEB tox 0, Peg3 prom inh-1 13, Shn3 inh set2 2, CF NFkB block -16, MITF TRPM1 inh -9 and HIF-2a inh 1.
`Cc1ccc(-c2nnc(SCC(=O)N/N=C/c3ccc(C)s3)n2-c2ccc(C)cc2)cc1` gave KKLEB tox -1, Peg3 prom inh-1 33, Shn3 inh set2 -22, CF NFkB block -21, MITF TRPM1 inh -14 and HIF-2a inh 1.
O=C(CCCN1C(=O)/C(=C/c2ccccc2Cl)SC1=S)NNC(=O)c1ccc(Cl)cc1 was read as KKLEB tox -9, Peg3 prom inh-1 64*, Shn3 inh set2 -18, CF NFkB block 4, MITF TRPM1 inh 37, HIF-2a inh 73* and Peg3 prom inh-2 45*.
Screening CCC(C)NC(=O)c1c(N)n(/N=C/c2cccnc2)c2nc3ccccc3nc12 (stereo not drawn) returned KKLEB tox -6, Peg3 prom inh-1 50*, Shn3 inh set2 2, CF NFkB block -2, MITF TRPM1 inh -7, HIF-2a inh -44 and Peg3 prom inh-2 15.
For O=[N+]([O-])c1ccc(-c2nc(Nc3cccc(O)c3)c3ccccc3n2)cc1 the results were KKLEB tox -13, Peg3 prom inh-1 81*, Shn3 inh set2 26, CF NFkB block -24, MITF TRPM1 inh -5, HIF-2a inh -40 and Peg3 prom inh-2 91*.
`COc1ccc(Nc2ncc(C(=O)O)c3ccccc23)cc1` gave KKLEB tox -6, Peg3 prom inh-1 6, Shn3 inh set2 6, CF NFkB block 17, MITF TRPM1 inh -8 and HIF-2a inh -30.
For O=C(CC1CC2CCC1C2)NC1CCCCCCC1 (stereo not drawn) the results were KKLEB tox -4, Peg3 prom inh-1 -144, Shn3 inh set2 -23, CF NFkB block 10, MITF TRPM1 inh -27 and HIF-2a inh -115.
For CCN1CCN(c2ncc(C(=O)Nc3cc(Cl)ccc3OC)c3ccccc23)CC1 the results were KKLEB tox -5, Peg3 prom inh-1 61*, Shn3 inh set2 0, CF NFkB block 19, MITF TRPM1 inh 2, HIF-2a inh 5 and Peg3 prom inh-2 57*.
`C[C@H]1CN([C@@H](C)CO)C(=O)CCCn2cc(nn2)CO[C@@H]1CN(C)C(=O)Nc1ccccc1C(F)(F)F` gave KKLEB tox -8, Peg3 prom inh-1 -11, Shn3 inh set2 -3, CF NFkB block 11 and HIF-2a inh 7.
O=C(O)c1ccc(N/N=C/c2cc(Br)cs2)cc1 was read as KKLEB tox 6, Peg3 prom inh-1 1, Shn3 inh set2 7, CF NFkB block 3, MITF TRPM1 inh 11 and HIF-2a inh 23.
Screening N=c1n(CC(=O)c2ccc([N+](=O)[O-])cc2)c2ccccc2n1Cc1ccc(Cl)cc1 returned KKLEB tox -36, Peg3 prom inh-1 109*, Shn3 inh set2 3, CF NFkB block 7, MITF TRPM1 inh 92*, HIF-2a inh 10 and Peg3 prom inh-2 97*.
O=C1c2ccccc2C(=O)C12OC2c1ccc(Cl)cc1Cl (stereo not drawn) was read as KKLEB tox -68*, Peg3 prom inh-1 99*, Shn3 inh set2 95*, CF NFkB block 96*, MITF TRPM1 inh inconclusive, HIF-2a inh -14 and Peg3 prom inh-2 51*.
Screening CCC(C)(C)c1ccc(Oc2ccc(N)cc2)cc1 returned KKLEB tox 4, Peg3 prom inh-1 72*, Shn3 inh set2 88*, CF NFkB block -28, MITF TRPM1 inh 98*, HIF-2a inh 88* and Peg3 prom inh-2 91*.
For Fc1cccc(CCN2CCNC[C@@H]2Cc2ccccc2)c1 the results were KKLEB tox -9, Peg3 prom inh-1 -1, Shn3 inh set2 -18, CF NFkB block -12, MITF TRPM1 inh 2 and HIF-2a inh 4.
`O=C1CC2(CCN(C(=O)c3ccc(F)cc3)CC2)Oc2ccccc21` gave KKLEB tox -16, Peg3 prom inh-1 15, Shn3 inh set2 5, CF NFkB block 16, MITF TRPM1 inh 4 and HIF-2a inh 17.
For COc1ccc(-n2ncc3c(N(C)C4CCCCC4)ncnc32)cc1 the results were KKLEB tox -79*, Peg3 prom inh-1 71*, Shn3 inh set2 64, CF NFkB block 11, MITF TRPM1 inh 59, HIF-2a inh 70* and Peg3 prom inh-2 71*.
Screening O=C(CCN1C(=O)S/C(=C\c2ccccc2)C1=O)NC1CCS(=O)(=O)C1 (stereo not drawn) returned KKLEB tox 0, Peg3 prom inh-1 -19, Shn3 inh set2 5, CF NFkB block 26, MITF TRPM1 inh -7 and HIF-2a inh -43.
